# A549 tox = Nrf2 qHTS screen for inhibitors: counterscreen for cytotoxicity. A549 ARE-Fluc cells, CellTiter-Fluor viability, 18-24 h. Potency, µM (top dose mostly 46 µM), for inactives: at the top dose activity change, negative = cytotoxicity, hits mostly inhibitors. 390,000 compounds, 0.16% hits; also: % is scaled to controls: 0 for no effect and ±100 for the full control effect
#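 A549 ARE_Fluc cells in 5% FBS OPTI-MEM were exposed to compounds in concentration-response for 18-24 h at 37 deg C. Viability was read by CellTiter-Fluor fluorescence (Ex 405/Em 525) after 30 min, before the luciferase read.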
# IDH1 R132H inh = qHTS for Inhibitors of mutant isocitrate dehydrogenase 1 (IDH1): qHTS; IDH1-R132H enzyme, NADPH consumption, diaphorase/resazurin fluorescence; AID 602179, 2012; 390,000 compounds, 0.093% hits; Isocitrate dehydrogenase [NADP] cytoplasmic (Homo sapiens), O75874; Potency, µM (highest dose often 76.6 µM), without a hit: at the top dose activity change, negative = inhibition, usual class: inhibitors; also: % is scaled to controls: 0 for no effect and ±100 for the full control effect; nearly all actives have a fitted effect of over 65% in size
# Target sequence (O75874 whole entry R132H, stated change not applied): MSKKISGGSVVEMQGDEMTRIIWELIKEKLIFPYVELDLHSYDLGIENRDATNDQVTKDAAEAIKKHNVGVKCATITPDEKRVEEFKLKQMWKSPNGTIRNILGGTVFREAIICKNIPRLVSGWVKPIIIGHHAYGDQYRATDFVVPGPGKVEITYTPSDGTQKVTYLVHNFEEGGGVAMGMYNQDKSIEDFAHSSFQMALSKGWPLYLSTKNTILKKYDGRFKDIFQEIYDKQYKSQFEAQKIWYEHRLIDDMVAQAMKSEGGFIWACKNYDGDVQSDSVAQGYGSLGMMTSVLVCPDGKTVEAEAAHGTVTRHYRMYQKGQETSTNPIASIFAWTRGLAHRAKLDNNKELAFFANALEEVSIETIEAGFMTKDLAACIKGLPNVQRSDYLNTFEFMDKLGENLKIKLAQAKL
#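 IDH1-R132H (0.5 ug/mL dispensed) in pH 7.5 Tris buffer was preincubated 30 min with compound, then given a substrate mix of 0.016 mM NADPH and 2 mM alpha-KG for 80 min at room temperature; remaining NADPH was read by diaphorase/resazurin fluorescence.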
# Nrf2 activator = qHTS of Nrf2 Activators | Potency, µM (titrated, usually from 46.1 µM), for inactives: at the top dose activation, usual class: activators | AID 624171, 2012 | AREc32 ARE-luciferase reporter (MCF7-derived line), luminescence, 24 h | 410,000 compounds, 0.31% hits; also: % of control where 0% means no effect; nearly all actives have a fitted effect of over 65% in size
#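 ARE activation measured as luciferase luminescence (Steady-Glo, 30 min RT) in AREc32_Fluc cells after 24 hr compound exposure at 37 deg C, 5% CO2; cells seeded overnight at 1000/well in OPTI-MEM, 5% FBS.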
# Nrf2 inh = Nrf2 qHTS screen for inhibitors | Potency, µM (highest dose often 46 µM), for inactives: at the top dose activity change, negative = inhibition, most hits filed as inhibitors | A549 ARE-Fluc reporter, luciferase luminescence, 18-24 h | AID 504444, 2011 | 360,000 compounds, 2.1% hits; also: % is scaled to controls: 0 for no effect and ±100 for the full control effect; nearly all actives have a fitted effect of over 60% in size
#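 A549 ARE_Fluc cells (5000/well, 5% FBS OPTI-MEM) pre-incubated 2 h, then treated with compounds 18-24 h at 37C/5% CO2 in concentration-response. CellTiter-Fluor viability read first; BugLite luciferase luminescence after 15 min at room temperature gives Nrf2 activity.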
# ELG1 DNA repair = qHTS screen for small molecules that inhibit ELG1-dependent DNA repair in human embryonic kidney (HEK293T) cells expressing luciferase-tagged ELG1; 330,000 compounds, 2.3% hits; AID 504467, 2011; Potency, µM (titrated, usually from 46.1 µM), for the others: at the top dose activity change, negative = inhibition, most hits filed as inhibitors; HEK293T ELG1-luciferase reporter, luminescence, 16 h; DNA damage induced by 5-fluorouridine; also: % is scaled to controls: 0 for no effect and ±100 for the full control effect; nearly all actives have a fitted effect of over 55% in size
#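 Overnight (16 hr) co-exposure of 2,000 cells/well to 5-fluorouridine and compound at 37 °C preceded detection. Luciferase was quantified via ONE-Glo luminescence; loss of signal denotes inhibition.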
# * marks the source's active call; other numbers are inactive results; u = inconclusive; x = no result shown; [ ] = dose if it differs, or a comment. Sampled rows, rich in hits. Any-hit rate of the full collection: about 3.8%. Calls follow the shape of the dose curve; as a rule, active = well fitted curve in the direction sought with a large enough effect; inconclusive = small, poorly fitted or top-dose-only effect, or another doubt; inactive = no such curve, though single readings can be large; an effect the other way counts as inactive or inconclusive. Potency is read from the fitted curve at half-maximal effect.
SMILES,A549 tox,IDH1 R132H inh,Nrf2 activator,Nrf2 inh,ELG1 DNA repair
COCCN(C(=O)Cc1cccs1)C(C(=O)NCc1ccc(OC)cc1)c1ccc(C)cc1 (stereo not drawn),-2%,4%,-1%,-19%,u
CCN(CC)CCNC(=S)Nc1ccc2nc(N3CCN(C)CC3)cc(C)c2c1,u,0%,1%,-16%,2%
O=C(CNc1cccc(S(=O)(=O)N2CCCC2)c1)Nc1cccc(Br)c1,-23%,4%,2%,21µM*,u
COCCCNC(=O)C[C@H]1C[C@H](C(=O)N2CCCCC2)[C@@]2(CCc3ccccc3)c3[nH]c4cc(-c5ccco5)ccc4c3CCN2C1=O,-25%,-11%,3%,23µM*,u
COc1ccc(CCNC(=O)c2ccc(-c3ccc([N+](=O)[O-])cc3Cl)o2)cc1OC,-8%,-1%,-1%,u,18µM*
CC1CN(S(=O)(=O)c2cccc(C(=O)N(C)C3CCN(C)CC3)c2)CC(C)O1 (stereo not drawn),-1%,15%,0%,4%,-2%
CC(=O)Nc1ccc(OCC(=O)Nc2ccc(Cl)c(S(=O)(=O)N3CCOCC3)c2)cc1,x,x,x,x,5.8µM*
CCCN1C(=O)c2cc(C(=O)Nc3cccc(C(C)=O)c3)ccc2C1Nc1cccc(C(C)=O)c1 (stereo not drawn),u,-1%,3%,-1%,16µM*
O=C(Nc1ccccc1N1CCN(C(=O)c2ccc(Cl)cc2)CC1)c1ccc2c(c1)OCO2,-26%,-2%,4%,u,16µM*
N/C(=N\OC(=O)c1cccc2ccccc12)c1cccc([N+](=O)[O-])c1,-2%,0%,26%,x,7%
COc1ccccc1CNC(=O)c1cnn2c(C(F)F)cc(C)nc12,-11%,12%,1%,u,23µM*
O=C1c2ccccc2C(=O)c2c(NCCCN(CCO)CCO)cccc21,u,7%,3%,u,-2%
CCCCN(C)CCCNC(=O)Cn1ncc2c3ccccc3n(Cc3ccccc3F)c2c1=O,u,23%,0%,u,x
CCC(C)NC(=O)c1cn(CC)c2ccc(S(=O)(=O)N3CCc4ccccc4C3)cc2c1=O (stereo not drawn),-9%,-9%,0%,23µM*,x
O=C(C=Cc1ccco1)c1cc(Cl)ccc1O,0%,-3%,u,7%,x
O=C(COC(=O)CCS(=O)(=O)c1ccc(F)cc1)NC1CCCCC1,1%,0%,0%,1%,7%
CC(=O)Nc1ccc(S(=O)(=O)NCC2CCC(C(=O)NCc3ccccc3Cl)CC2)cc1 (stereo not drawn),8%,24%,0%,x,x
Cc1cc(C)c(C)c(S(=O)(=O)N2CCN(C(=O)c3ccccc3OCc3c(C)noc3C)CC2)c1C,-26%,0%,0%,18µM*,-26%
Cc1nc(SCc2nc3ccc(C(=O)c4ccccc4)cc3[nH]2)c2oc3ccccc3c2n1,-4%,x,4%,-26%,4.6µM*
COC(=O)c1ccsc1NC(=O)CSc1nnnn1-c1ccccc1SC,-20%,4%,4%,21µM*,u
O=C(c1ccccc1)C1OC1C(=O)c1ccccc1 (stereo not drawn),-10%,3%,13µM*,u,x
N=c1ccn(CC(=O)c2ccc(-c3ccccc3)cc2)cc1,u,1%,6%,7.3µM*,u
O=C(NCCNS(=O)(=O)c1ccccc1Cl)c1cc(OCC(F)(F)F)ccc1OCC(F)(F)F,0%,-3%,0%,-21%,15µM*
CC(=O)Nc1ccc(NC(=O)COc2cc(O)c3c(c2)OC(C)(C)CC3=O)cc1,5%,2%,3%,u,15%
CC(O)C(NS(=O)(=O)c1ccc(Cl)cc1)C(=O)OCC(=O)c1ccc2c(c1)NC(=O)CO2 (stereo not drawn),-4%,-3%,0%,10%,x
SMILES,A549 tox,IDH1 R132H inh,Nrf2 activator,Nrf2 inh,ELG1 DNA repair
COc1ccccc1C1c2c(-c3ccc(Cl)cc3)n[nH]c2C(=O)N1c1ccc(C)cc1 (stereo not drawn),-21%,-13%,1%,u,x
CCCOc1ccc(CNC(=O)CN2C(=O)c3cccnc3Oc3ccc(C)cc32)cc1,3%,36%,4%,11%,x
O=C(CNC(=O)c1ccccc1F)N/N=C/c1cc(Br)ccc1OCc1ccccc1,2%,6%,4%,u,8.2µM*
COc1ccc(-c2csc(NC(=O)CS(=O)(=O)c3ccc(F)cc3)n2)cc1OC,0%,3%,2%,u,u
COc1ccc2[nH]c(=O)c(CN(Cc3ccc4c(c3)OCO4)C(C)=O)cc2c1,-7%,0%,0%,-3%,-17%
O=C(c1ccc2c(=O)n(CCc3ccccc3)c(=O)[nH]c2c1)N1CCN(C(=O)c2ccco2)CC1,1%,x,x,u,x
COC(=O)c1c(N2C(=O)[C@H]3[C@@H](C2=O)[C@]2(C(=O)Nc4ccc(C)cc42)N2CCC[C@@H]32)sc(C)c1C,x,x,x,x,8.2µM*
O=C(NCCc1cscn1)C1CCC(=O)N(Cc2ccc(Cl)cc2)C1 (stereo not drawn),1%,7%,0%,6%,0%
CC(C)(C)[C@@H]1COC(=O)[C@H](Cc2ccc(F)cc2)C/C=C\C[C@H](CC(=O)N(CCO)Cc2ccccc2)C(=O)N1,-14%,5%,0%,8%,21µM*
Cc1ccc(-c2nc(NC(=O)CSc3nc(C)nc4sc5c(c34)CCCC5)ns2)cc1,4%,1%,0%,4%,x
O=C(NCc1nnc2c3ccccc3c(-c3ccccc3)nn12)c1ccc(Cl)cc1,u,-16%,3%,21µM*,u
CC(=O)Nc1ccc2nc(NS(=O)(=O)c3ccc(C)cc3)sc2c1,6%,4%,0%,-15%,-11%
Cc1c(Cl)cccc1NC(=O)C(C)n1nc(C)c2c(C)n(-c3ccccc3)nc2c1=O (stereo not drawn),8%,0%,0%,-22%,x
O=C(CN(Cc1ccco1)C(=O)Cn1nnc(-c2ccc(F)cc2)n1)NC1CCCC1,-2%[1.84 µM],8%,0%,-17%,-12%
CSc1ncccc1C(=O)Nc1cccc(S(=O)(=O)N(C)c2ccccc2)c1,-20%,-10%,1%,12µM*,u
CCOc1ccccc1CNC(=O)c1nn(C)c2c1CS(=O)(=O)c1ccccc1-2,1%,7%,0%,u,16µM*
O=C(CCCCCn1c(=S)[nH]c2cc3c(cc2c1=O)OCO3)N1CCN(c2ccccc2)CC1,-2%,8%,0%,-3%,2%

# Screens deposited in PubChem by National Center for Advancing Translational Sciences (NCATS).
